# Hits are enriched below; roughly 2.8% of the tested compounds scored in any of these assays.
# Pol beta inh: qHTS Assay for Inhibitors of DNA Polymerase Beta; P06746; Pol beta primer extension/strand displacement, fluorescence kinetic; Potency, µM (top dose mostly 114 µM), for the others: at the top dose activity change, negative = inhibition, usual class: inhibitors; 340,000 tested, 1.3% active; AID 485314, 2010; note: potency is the fitted concentration of half-maximal effect; % is set by controls: 0 for no effect and ±100 for the full control effect
#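 Pol beta (10 nM) was preincubated with compound for 15 min at room temperature. The reaction was then started with 50 nM substrate and read immediately and after a further 10 min at room temperature.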
# Pol kappa inh: qHTS for Inhibitors of Polymerase Kappa. DNA polymerase kappa (Homo sapiens), Q9UBT6. purified Pol kappa, fluorescent DNA synthesis assay, 10 min. Potency, µM (top dose mostly 107 µM), for the others: at the top dose activity, negative = inhibition, most hits filed as inhibitors. 400,000 tested, 0.53% active. AID 588579, 2011; note: potency is the fitted concentration of half-maximal effect; % is set by controls: 0 for no effect and ±100 for the full control effect
#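 Readout: fluorescence, taken kinetically at 0 and 10 min. Conditions: 10 nM Pol kappa, 15 min RT compound preincubation, 50 nM substrate final. Controls: enzyme-free buffer wells.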
# Pol eta inh: qHTS for Inhibitors of Polymerase Eta; DNA polymerase eta (Homo sapiens), Q9Y253; recombinant Pol eta, fluorescent DNA replication assay; AID 588591, 2011; Potency, µM (doses to about 114 µM), for inactives: at the highest dose activity change, negative = inhibition, usual class: inhibitors; 390,000 tested, 1.2% active; note: potency is the fitted concentration of half-maximal effect; % is set by controls: 0 for no effect and ±100 for the full control effect
#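 Fluorescent replication assay: 50 nM final substrate added after a 15 min room-temperature compound preincubation with 10 nM enzyme. Signal taken at 0 min and again at 10 min.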
# PI5P4Ka inh: qHTS for Inhibitors of phosphatidylinositol 5-phosphate 4-kinase (PI5P4K); Phosphatidylinositol 5-phosphate 4-kinase type-2 alpha (Homo sapiens), P48426; PI5P4Kalpha enzyme, ADP-Glo luminescence, 60 min; hits give low values; max response, %; 330,000 tested, 1.2% active; AID 652105, 2013; active = max response of -50% or lower; inconclusive = between -30% and -50%; inactive = -30% or higher; note: value at the top dose of about 77 µM; % is set by controls: 0 for no effect and ±100 for the full control effect
# Target sequence (P48426 whole entry, looked up): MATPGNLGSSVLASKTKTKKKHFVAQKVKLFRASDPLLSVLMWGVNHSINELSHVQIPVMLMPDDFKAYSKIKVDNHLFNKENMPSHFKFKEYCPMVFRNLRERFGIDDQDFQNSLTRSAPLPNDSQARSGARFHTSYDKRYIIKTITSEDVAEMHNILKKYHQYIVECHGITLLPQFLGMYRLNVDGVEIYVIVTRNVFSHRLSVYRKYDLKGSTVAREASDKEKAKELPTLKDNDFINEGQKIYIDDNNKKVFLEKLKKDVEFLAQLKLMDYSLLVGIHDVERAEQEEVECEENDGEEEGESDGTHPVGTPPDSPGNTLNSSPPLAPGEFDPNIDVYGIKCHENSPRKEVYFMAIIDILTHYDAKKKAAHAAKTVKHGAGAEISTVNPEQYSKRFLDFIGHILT
#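 qHTS, 1536-well: enzyme/substrate mix, compound by pin tool, 5 microM ATP final; RT 60 min; ADP-Glo reagents 1 (45 min) then 2 (30 min); luminescence.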
# WRN helicase inh: qHTS for Inhibitors of WRN Helicase. Bifunctional 3'-5' exonuclease/ATP-dependent helicase WRN (Homo sapiens), Q14191. WRN helicase unwinding, fluorescent forked duplex, kinetic. Potency, µM (doses to about 114 µM), inactives show at the highest dose activity change, negative = inhibition, most hits filed as inhibitors. 360,000 tested, 0.46% active. AID 651768, 2012; note: potency is the fitted concentration of half-maximal effect; % is set by controls: 0 for no effect and ±100 for the full control effect; nearly all actives have a fitted effect of over 55% in size
#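 Screening of the MLSMR collection measured strand separation of a quenched forked DNA duplex (100 nM) by 20 nM WRN with 2 mM ATP, all final. Compounds were preincubated with enzyme 15 min at room temperature.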
# Pol iota inh: qHTS for Inhibitors of Polymerase Iota. Pol iota fluorescent replication assay, 10 min. Potency, µM (doses to about 115 µM), for the others: top-dose activity, negative = inhibition, hits mostly inhibitors. 390,000 tested, 1% active; note: potency is the fitted concentration of half-maximal effect
#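 Pol iota at 10 nM preincubated 15 min with compounds at room temperature; reaction started with fluorescent substrate, 50 nM final. Fluorescence read kinetically at 0 and 10 min; buffer-only wells as negative control.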
# Starred values were filed as active, the others as inactive; ? = inconclusive; / = no result given; ! = not confirmed by another sample; [ ] = remark or other dose. Unless noted, calls come from the whole dose curve; as a rule, active = well fitted curve in the direction sought with a large enough effect; inconclusive = small, poorly fitted or top-dose-only effect, or another doubt; inactive = no such curve, though single readings can be large; an effect the other way counts as inactive or inconclusive.
SMILES,Pol beta inh,Pol kappa inh,Pol eta inh,PI5P4Ka inh,WRN helicase inh,Pol iota inh
CCC(=O)Nc1cc2c(cc1C(=O)c1ccccc1)OCCO2,79µM*,-7%,-8%,-5,-11%,11%
Cc1ccc(C)c(NC(=O)CSc2nc(-c3ccccc3)c(C#N)c(=O)[nH]2)c1,56µM*,-7%,-2%,/,/,?
O=C(Nc1cccc([N+](=O)[O-])c1)c1ccc2nc(N3C(=O)CCC3=O)sc2c1,21%,-22%,-11%,?,45µM*,12%
COc1ccc(C2c3[nH]c4ccc(OC)cc4c3CCN2C(=O)Nc2ccccc2)cc1 (stereo unspecified),-22%,-11%,-15%,/,/,3%
COc1ccc(Cl)cc1NC(=O)CSc1nnc2[nH]c(=O)cc(-c3ccccc3)n12,6%,-2%[60.1 µM],89µM*,/,/,1%
CCOC(=O)C1CCCN(C(=O)c2cc(C)n(C(C)(C)C)n2)CC1 (stereo unspecified),/,/,/,-5,-4%,/
CCn1c(C)cc(/C=C2/SC(=S)NC2=O)c1C,1%,-10%,-2%,-7,-25%,15%
O=C(O)c1ccc(/C=C2\SC(=S)N(NC(=O)c3ccccc3)C2=O)cc1,?,?,-15%,-12,-12%,?
COc1ccccc1NC(=O)Nc1ccnn1C1CCN(C(=O)c2ccccn2)CC1,19%,7%,?,-4,-22%,25%
Cc1ccccc1OCCCCCNCCO,-1%,-4%,-15%,/,-3%,?
CN1CCN(c2ncnc3ccc(-c4cccnc4)cc23)CC1,/,3%[60.1 µM],/,/,/,/
Cc1cc2cc3c(cc2nc1SCC(=O)N1CCN(C(=O)c2ccco2)CC1)OCO3,?,-24%,5%,/,-15%[57.1 µM],71µM*
CN(C)/C=C/C(=O)c1ccc(-c2ccc(Cl)cc2Cl)o1,32µM*,-14%,-19%,-64*,-10%,92%
O=C(Nc1cccc(Br)c1)c1ccc2nc(N3C(=O)CCC3=O)sc2c1,2%,-1%,?,-58*,?,8%
CCOC(=O)c1c(S(=O)(=O)NCC(=O)Nc2ccc(F)cc2C)c(C)n(C)c1C,-22%,2%[60.1 µM],79µM*,/,/,11%
COc1ccc(S(=O)(=O)N2CCCOC2CNC(=O)C(=O)NCCO)cc1 (stereo unspecified),/,/,-12%,-23,-1%,/
Cc1ccc(Cl)cc1NC(=O)Cn1ncc2c(C)n(Cc3ccccc3F)c(C)c2c1=O,13µM*,-32%,?,/,/,?
O=C(C[n+]1cccc2cccc(O)c21)c1ccc(Cl)cc1,/,8%,/,/,/,43%
CC(C)Oc1ccc(C(=O)Nc2nc3c(s2)CC(C(C)(C)C)CC3)cc1 (stereo unspecified),20%,-3%,-20%,/,/,20%
O=C(Nc1nc(-c2cccs2)c(C(=O)C(F)(F)F)s1)c1ccccc1,0%,?,?,-3,-15%,89µM*
Cc1cccc(C)c1NC(=O)CN1CCCCCC1,/,10%[19.4 µM],/,/,/,/
Cc1ccc(N=C2NC(=O)/C(=C/c3cccs3)S2)cc1C,10µM*,0%,-15%,-20,-11%,4%
CC1(C)CC(=O)C2=C(C1)c1c(ccc3ccccc13)NC2c1ccc(OCC(=O)O)cc1 (stereo unspecified),45µM*,?,-15%,-1,-2%,-5%
COc1ccc(C(=O)c2cn(CC(=O)Nc3cc(OC)cc(OC)c3)c3ccc(OC)cc3c2=O)cc1,-26%,-23%,79µM*,/,/,?
Cc1ccc(C(=O)COC(=O)c2ccc(Cl)c(N)c2)s1,/,-2%,-7%,-5,?,0%
CC(C)(C)c1ccccc1OCCCCCNCCO,-10%,5%,-4%,/,-16%[11.6 µM],71µM*
CCCC[C@@H]1C[C@H]1[C@@H](NC(=O)c1ccco1)c1ccc(C(=O)OC)cc1,/,-18%,32µM*,?,-18%,12%
O=C(CCCN1C(=O)/C(=C/c2cccs2)SC1=S)Nc1cc([N+](=O)[O-])ccc1O,2%,-16%,-17%,-5,-9%,30%
COc1ccc(Br)cc1/C=C/C(=O)c1ccc(NC(C)=O)cc1,20%,-19%,?,-2,-3%[11.6 µM],100µM*
